Inconclusive results are not listed. The source made the active and inactive calls. Unless noted, calls come from the whole dose curve.
Target: Thyrotropin receptor (Homo sapiens) (UniProt P16473)
Experiment: qHTS assay to identify small molecule antagonists of the thyroid stimulating hormone receptor (TSHR) signaling pathway (AID 1259385); note: nearly all actives have a fitted effect of over 20% in size
Conditions: TSHR-HEK293 cAMP HTRF, TSH-stimulated antagonist mode; series mostly up to 92.4 µM; activity change, negative = inhibition: at the top concentration
Method in brief: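 TSHR-HEK293 cells (800/well) plated 18 h, then compounds with Ro20-1724 and TSH at 1.5 ng/mL final, 30 min at room temperature. cAMP quantified by HTRF (cAMP-d2/anti-cAMP-cryptate, 1 h); 15 concentrations in triplicate.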
% is set by controls: 0 for no effect and ±100 for the full control effect.

Chain of Thyrotropin receptor (Homo sapiens) (P16473 whole entry, looked up): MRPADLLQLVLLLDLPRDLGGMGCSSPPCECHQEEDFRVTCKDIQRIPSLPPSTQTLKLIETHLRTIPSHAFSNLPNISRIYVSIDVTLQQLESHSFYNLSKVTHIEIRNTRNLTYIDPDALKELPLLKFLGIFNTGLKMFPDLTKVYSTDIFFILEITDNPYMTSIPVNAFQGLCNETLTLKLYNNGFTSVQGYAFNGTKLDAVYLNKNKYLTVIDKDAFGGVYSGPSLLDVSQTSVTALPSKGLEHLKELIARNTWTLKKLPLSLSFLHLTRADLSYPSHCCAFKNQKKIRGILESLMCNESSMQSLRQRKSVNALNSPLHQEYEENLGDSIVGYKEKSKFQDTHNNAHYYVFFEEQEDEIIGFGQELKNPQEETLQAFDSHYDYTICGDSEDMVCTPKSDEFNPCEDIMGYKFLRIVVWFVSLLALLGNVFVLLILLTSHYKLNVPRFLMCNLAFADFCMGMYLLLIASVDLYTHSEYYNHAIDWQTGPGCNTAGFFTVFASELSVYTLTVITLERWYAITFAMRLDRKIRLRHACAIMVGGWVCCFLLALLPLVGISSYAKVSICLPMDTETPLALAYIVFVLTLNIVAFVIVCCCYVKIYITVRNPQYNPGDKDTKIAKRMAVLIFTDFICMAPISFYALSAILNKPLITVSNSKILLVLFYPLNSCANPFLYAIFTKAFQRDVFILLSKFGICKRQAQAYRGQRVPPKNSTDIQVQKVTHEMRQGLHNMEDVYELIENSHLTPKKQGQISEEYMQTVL

SMILES | activity change, negative = inhibition
Cc1cc(SC2=C(O)C[C@@](CCc3ccc(N)cc3)(C(C)C)OC2=O)c(C(C)(C)C)cc1CO | -0.43% (inactive)
CCCCOC(=O)CC#N | 1.03% (inactive)
CC(C)=CCCC(C)C=O (stereo not given) | 7.27% (inactive)
CCC(C)CCCC(C)(C)O (stereo not given) | 2.86% (inactive)
CC1(COc2ccc(CC3SC(=O)NC3=O)cc2)CCCCC1 (stereo not given) | -0.0064% [at 42.5 µM] (inactive)
Cc1c(Nc2ncccc2C(=O)O)cccc1C(F)(F)F | -5.85% [at 42.5 µM] (inactive)
CC(C)C/C=C(\C=O)c1ccccc1 | 1.01% (inactive)
CCCCCCCCCCCCCCCCN | 2.7% [at 42.5 µM] (inactive)
O=C(OCCCCCOC(=O)c1ccccc1)c1ccccc1 | -4.12% (inactive)
C=CC(C)CCC=C(C)C (stereo not given) | 5.33% (inactive)
O=[N+]([O-])c1cccc(I)c1 | -5.29% (inactive)
Nc1ccc(-c2ccc(F)cc2)cc1 | -0.544% (inactive)
CCCC(=O)OCCC(C)C | -0.385% (inactive)
CC(C)NC(=O)c1ccccc1N | 0.944% (inactive)
NC(=O)c1ccccc1C(N)=O | -0.0867% (inactive)
CCc1ccc2c(c1)C(=O)c1ccccc1C2=O | -0.617% (inactive)

SMILES | activity change, negative = inhibition
COC(=O)Cc1cccc2ccccc12 | 2.83% (inactive)
CC(C)C[C@H](NC(=O)[C@H](Cc1ccccc1)NC(=O)c1cnccn1)B(O)O | 8.81% [at 42.5 µM] (inactive)
CC(C)(C(=O)O)c1ccc(C(O)CCCN2CCC(C(O)(c3ccccc3)c3ccccc3)CC2)cc1 (stereo not given) | 1.9% [at 42.5 µM] (inactive)
O=Cc1ccc([N+](=O)[O-])cc1 | 7.31% (inactive)
O=C1CCCN1CCO | 0.192% (inactive)
O=C(Cl)c1ccc(F)c(Cl)c1 | 0.741% (inactive)
Nc1cccc2c(=O)[nH][nH]c(=O)c12 | -9.28% (inactive)
N#CCCCC(C#N)CCC#N (stereo not given) | 0.417% (inactive)
O=C(O)c1cccc(C(=O)O)c1C(=O)O | 0.852% (inactive)
CCCCCO | -1.89% (inactive)
O=C(OCCN1CCOCC1)c1cccnc1Nc1cccc(C(F)(F)F)c1 | -0.193% [at 42.5 µM] (inactive)
C[C@H](N)C(=O)N[C@@H](C)C(=O)NC1[C@H]2CN(c3nc4c(cc3F)c(=O)c(C(=O)O)cn4-c3ccc(F)cc3F)C[C@@H]12 (stereo not given in full) | 0.763% [at 42.5 µM] (inactive)
CS(C)=O | 1.48% (inactive)
CC(CCl)OC(C)CCl (stereo not given) | 1.71% (inactive)
O=c1[nH][nH]c2ccccc12 | -0.456% (inactive)

Test system: not listed separately
Experiment: qHTS assay to identify small molecule agonists of the estrogen receptor alpha (ER-alpha) signaling pathway in the presence of an antagonist - cell viability counter screen (AID 1259386; active = well fitted cell-killing curve with a large enough effect in the repeat runs;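 note: cells exposed to compounds for 22 h at 37 °C before the viability read; nearly all actives have a fitted effect of over 30% in size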)
Conditions: VM7Luc4E2 viability, CellTiter-Fluor fluorescence, 22 h; series mostly up to 92.4 µM; activity change, negative = cytotoxicity: at the top concentration
Method in brief: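 The test measures whether compounds kill ER-alpha reporter cells (VM7Luc4E2) under antagonist co-treatment (ICI-182,780, 10.0nM). Fluorescence from CellTiter-Fluor is read after a 22hr exposure.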

SMILES | activity change, negative = cytotoxicity
Nc1nc(Cl)nc2c1ncn2[C@H]1C[C@H](O)[C@@H](CO)O1 | 5.12% (inactive)
Cc1cc(SC2=C(O)C[C@@](CCc3ccc(N)cc3)(C(C)C)OC2=O)c(C(C)(C)C)cc1CO | 4.31% (inactive)
CCCCOC(=O)CC#N | -1.26% (inactive)
CC(C)=CCCC(C)C=O (stereo not given) | -2.27% (inactive)
CCC(C)CCCC(C)(C)O (stereo not given) | 0.592% (inactive)
CC1(COc2ccc(CC3SC(=O)NC3=O)cc2)CCCCC1 (stereo not given) | -5.12% [at 42.5 µM] (inactive)
Cc1c(Nc2ncccc2C(=O)O)cccc1C(F)(F)F | 0.385% [at 42.5 µM] (inactive)
CC/C=C\CCO | 0.284% (inactive)
CCCCCCCCCCCCCCCCN | -2.15% [at 42.5 µM] (inactive)
O=C(OCCCCCOC(=O)c1ccccc1)c1ccccc1 | -1.54% (inactive)
C=CC(C)CCC=C(C)C (stereo not given) | 0.987% (inactive)
O=[N+]([O-])c1cccc(I)c1 | 0.825% (inactive)
CC(CC(C#N)(c1ccccc1)C(C)C)N(C)C (stereo not given) | -4.63% [at 42.5 µM] (inactive)
Nc1ccc(-c2ccc(F)cc2)cc1 | 0.169% (inactive)
CCCC(=O)OCCC(C)C | 3.56% (inactive)
CC(C)NC(=O)c1ccccc1N | 6.81% (inactive)
NC(=O)c1ccccc1C(N)=O | 0.421% (inactive)
CCc1ccc2c(c1)C(=O)c1ccccc1C2=O | -2.42% (inactive)
COC(=O)Cc1cccc2ccccc12 | 0.737% (inactive)

— PubChem BioAssay (Tox21)
